Sampled rows, rich in hits. Any-hit rate of the full collection: about 3.4%.
esBAF inh = blocks esBAF chromatin remodeling in mouse ES cells; Bmi1-luciferase knock-in reporter, 24 h; 100% = twice the neutral-well signal; 350,000 tested, 2% active; reporter increase, % at 12.5 µM; in the data active = activation above about 40%; inconclusive = no clear call, values can overlap the other calls;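 note: 0% = median of the plate's neutral control wells and 100% = double that signal; a rise in the Bmi1 reporter signal indicates esBAF inhibition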
Vif inh = blocks HIV Vif function. HEK293T cells, Vif self-association by quenched fluorescence, imaging, 24 h. inhibition, % at 7.49 µM. 340,000 tested, 0.35% active; in the data active = inhibition above about 50%, passing the limit was not always enough; inconclusive = no clear call, values can overlap the other calls; inactive = below about 31%
HSF1 inh = HSF1 inhibition; NIH3T3-HGL HSE-luciferase, MG132-induced, luminescence 8 h; hits give low values; activity change, negative = inhibition, % at 7.5 µM (by protocol); 300,000 tested, 0.77% active; AID 2098;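 active = more than half of replicate wells show activity change below -50%, luminescence cut by over half; inconclusive = some wells, but at most half, below -50%; inactive = no replicate well below -50%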;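 note: luciferase reports HSF-1 transcriptional activity via heat shock element; 0% = median of DMSO wells and -100% = zero luminescence signal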
HSF-1 act = increases HSF-1 driven luciferase reporter signal; NIH3T3-HGL HSF-1 luciferase reporter, MG132, 8 h; 100% = twice DMSO control signal; activation, % at 9 µM; 300,000 tested, 1.7% active; AID 504408;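 active = mean replicate activation of at least 50% with a set share of replicates each reaching 50%; inconclusive = only one of those two conditions met; inactive = mean below 50% and too few replicates reaching it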;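 note: 0% = median of the neutral control wells and 100% = twice that signal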
An asterisk follows results filed as active; u = inconclusive; x = no result given.

SMILES	esBAF inh	Vif inh	HSF1 inh	HSF-1 act
c1cnc2c(OCc3nc4ccccc4[nH]3)cccc2c1	u	6	27	68*
CC(C)(C)C(=O)/C=C/c1ccc(Oc2ccccc2)cc1	34	-2	-59*	-68
COCC(=O)N(C)C[C@@H]1Oc2cc(C#C[C@H](C)O)ccc2S(=O)(=O)N([C@H](C)CO)C[C@H]1C	-2	x	x	x
COc1ccc(-c2nc(-c3ccc(Br)o3)no2)cc1OC	18	8	30	57*
O=C(Nc1nnc(Cc2ccccc2)s1)c1ccccc1	70*	-1	14	30
CC1(C)Cc2nc(NCCN3CCOCC3)c(C#N)cc2CO1	-9	-5	42	103*
Cc1cc(C)c(NC(=O)C2c3ccccc3Oc3ccccc32)c(C)c1	-1	x	7	16
Brc1ccc(Nc2nc(-c3cccnc3)cs2)cc1	x	8	-3	4
COc1ccc2c(ccc[n+]2[O-])c1	2	1	x	x
OCCCN=c1cc(-c2ccccc2)oc2ccc(Cl)cc12	72*	14	14	u
COc1ccc(-c2cc3ccccc3oc2=O)cc1NC(=O)c1ccc([N+](=O)[O-])o1	42*	-6	29	31
O=C(CNC(=O)c1sc2ccccc2c1Cl)NCc1ccccc1	x	x	-5	0
C[C@@H]1CN([C@@H](C)CO)S(=O)(=O)c2ccc(C#CC3(O)CCCC3)cc2O[C@@H]1CN(C)C(=O)c1cccnc1	0	x	x	x
COc1ccc([C@H]2CC(=O)C=C(c3ccc(OC)cc3OC)C2)cc1	0	55*	x	x
Nc1ccccc1C(=O)Nc1cccc2ccccc12	65*	-3	19	6
COc1ccc(NC(=O)Nc2ccc3c(c2)[C@@H]2C[C@H](CC(=O)N4CCN(C)CC4)O[C@@H](CO)[C@@H]2O3)cc1	1	x	x	x
COc1ccc(OC)c2sc(N3CCCCC3)nc12	46*	-2	9	20
Nn1c(-c2cccc(Br)c2)n[nH]c1=S	-10	x	-54*	-64
O=C(Nc1nnc(Cc2ccccc2)s1)c1cccs1	44*	-6	24	u
CC(=O)c1ccc2cccc3c2c1N=CN3C	-2	67*	-3	-4
Cc1nn(-c2ccccc2)c(C)c1CN	x	-1	0	-1
COc1ccccc1CNc1nc(C)c(C(=O)N(C)C)s1	2	19	4	11
Cc1ccc(C2N(c3ccccc3)C(=S)N3CCCN23)cc1 (stereo unspecified)	1	x	-82*	-86
C[C@H]1CN([C@@H](C)CO)C(=O)c2cccc(NS(=O)(=O)c3ccccc3)c2O[C@@H]1CN(C)C(=O)Nc1ccc2c(c1)OCO2	57*	x	x	x
COc1cc(/C=C/C(=O)C2C(=O)C=C(C)OC2=O)cc(OC)c1O (stereo unspecified)	x	12	-2	-5
SMILES	esBAF inh	Vif inh	HSF1 inh	HSF-1 act
CCOc1ccc(C(=S)NC2CCCCC2)cc1	x	12	5	29
O=C(/C=C/c1ccc(Cl)cc1Cl)N(Cc1ccccc1)C1CCS(=O)(=O)C1 (stereo unspecified)	x	0	20	52*
Cc1ccc(/C=C2\SC(=S)N(CCC(=O)NNS(=O)(=O)c3ccc(C)cc3)C2=O)cc1	x	4	15	64*
Cc1cc(N2CCC(C)CC2)n2ncc(-c3ccccc3)c2n1	-28	-4	-79*	-81
CC(=O)Nc1ccc(-c2nnc(SCC(=O)Nc3ccc4c(c3)oc3ccccc34)n2C)cc1	53*	-7	17	28
COc1ccc(/C=N/NS(=O)(=O)c2ccccc2)cc1OC(=O)c1ccc(C)cc1	2	-6	-2	-11
COc1ccc(OCC(=O)Nc2nc3ccccc3[nH]2)cc1	49*	2	14	31
COc1ccc(-c2nc(-c3ccc(NC(=O)c4ccc(Br)o4)cc3)no2)cc1OC	x	-6	-28	-30
O=C([C@H]1[C@H](CO)[C@H]2Cn3c(ccc(-c4ccncc4)c3=O)[C@@H]1N2Cc1ccccc1)N1CCOCC1	-5	x	x	x
O=C(NCCCn1cccn1)c1cc(COc2ccccc2)on1	82*	x	x	x
O=C(Nc1cccc(Cl)c1)c1ccc2sc([C@@H]3O[C@H](CO)[C@H](O)[C@H](O)[C@H]3O)nc2c1	4	-11	x	x
CN(C(=O)c1ccccc1)c1nc2ccccc2s1	-75	-19	29	65*
COc1cc(CNc2ccc3[nH]c(=O)[nH]c3c2)ccc1OCc1ccc(C)cc1	55*	-8	16	13
COc1ccc(NC(=O)Nc2ccc3c(c2)CC(=O)N([C@@H](C)CO)C[C@H](C)[C@H](CN(C)S(=O)(=O)c2c(C)noc2C)O3)cc1	-7	x	x	x
Cc1ccc(S(=O)(=O)Nc2ccc3c(c2)C(=O)N([C@@H](C)CO)C[C@H](C)[C@@H](CN(C)S(=O)(=O)c2ccc(F)cc2)O3)cc1	-2	x	x	x
Nc1ccc(N=Nc2ccccc2)cc1[N+](=O)[O-]	62*	10	x	x
COc1ccc(NC(=O)N(C)C[C@H]2Oc3ccc(NS(=O)(=O)c4ccc(C)cc4)cc3C(=O)N([C@H](C)CO)C[C@H]2C)cc1	1	x	x	x
COc1ccccc1NC(=O)c1oc2ccccc2c1C	47*	x	x	x
Cc1ccccc1-n1nnnc1Sc1nnnn1-c1ccccc1	35	-9	x	x
COc1ccccc1C(=O)N/C(N)=N/c1nc2ccccc2o1	51*	-1	17	50
O=C(Nc1ccc2c(c1)[C@H]1C[C@H](CC(=O)N3CCCCC3)O[C@H](CO)[C@H]1O2)c1ccc2c(c1)OCO2	2	x	x	x
C[C@H](CO)N1C[C@H](C)[C@@H](CN(C)C(=O)Nc2ccc(C(F)(F)F)cc2)Oc2ccc(NC(=O)Cc3cn(C)c4ccccc34)cc2C1=O	-2	x	x	x
c1ccc(-c2cc(CSc3nc4ccccc4[nH]3)on2)cc1	12	-25	41	61*
Cc1cccc(OCCNc2ncccc2[N+](=O)[O-])c1	74*	1	x	x
Cc1nc2ccc(NC(=O)N(C)c3ccccc3)cc2s1	x	3	-13	-22
SMILES	esBAF inh	Vif inh	HSF1 inh	HSF-1 act
C[C@@H]1CN([C@@H](C)CO)C(=O)c2cc(NS(=O)(=O)c3ccccc3)ccc2O[C@@H](C)CCCCO[C@@H]1CN(C)C(=O)C1CCCCC1	2	x	x	x
Cn1c2c(c(=O)n(C)c1=O)C(CC(=O)Nc1ccccc1)C(=O)N2 (stereo unspecified)	-3	8	-67*	-73
COc1cccc(CNc2ccccn2)c1O	33	3	9	37
COc1ccc(NC(=O)c2cc(Br)c(Br)s2)cn1	35	-7	5	7
Cc1cccc(OCC(=O)Nc2ccc(N3CCN(S(C)(=O)=O)CC3)cc2)c1C	-4	1	19	57*
CCOC(=O)c1c(C)[nH]c(C(=O)COC(=O)C2=NNC(=O)CC2)c1C	-7	-18	-78*	-83
O=C(N/N=C/c1cccc([N+](=O)[O-])c1)c1ccc2c(c1)OCCO2	44*	-1	5	3
CC(C)(C)c1ccc(OCc2ccc(C(=O)Nc3cccnc3)o2)cc1	63*	-7	31	28
Clc1ccc(-n2nnc(-c3cccnc3)n2)cc1Cl	83*	1	-2	13
O=C(NCCSCc1ccco1)Nc1ccc(Cl)cc1	63*	7	32	42

Bioassay records (PubChem BioAssay)
